Test results published in the supplement of paper PMC6992640.
± gives the standard deviation of the averaged measurements.

How the values were obtained:
Assay in all cases: cell viability (% of vehicle); higher = less cytotoxic
HCI01 [1] = cells of a triple-negative basal-like breast cancer xenograft; settings: 1 µM; 72 h
UCD52 [2] = cells of a triple-negative basal-like breast cancer xenograft; settings: 1 µM; 72 h
WHIM2 [3] = cells of a triple-negative basal-like breast cancer xenograft; settings: 1 µM; 72 h
WHIM30 [4] = cells of a triple-negative basal-like breast cancer xenograft; settings: 1 µM; 72 h
HCI01 [5] = settings: 10 µM; 72 h
HCI03 = cells of an ER-positive luminal breast cancer xenograft; settings: 10 µM; 72 h
HCI09 = cells of a triple-negative luminal androgen receptor type breast cancer xenograft; settings: 10 µM; 72 h
HCI11 = cells of an ER-positive luminal breast cancer xenograft; settings: 10 µM; 72 h
HCI13 = cells of an ER-positive luminal breast cancer xenograft; settings: 10 µM; 72 h
HCI16 = cells of a triple-negative basal-like breast cancer xenograft; settings: 10 µM; 72 h
UCD52 [6] = settings: 10 µM; 72 h
WHIM2 [7] = settings: 10 µM; 72 h
WHIM30 [8] = settings: 10 µM; 72 h

| Compound | cell viability (HCI01 [1]) | cell viability (UCD52 [2]) | cell viability (WHIM2 [3]) | cell viability (WHIM30 [4]) | cell viability (HCI01 [5]) | cell viability (HCI03) | cell viability (HCI09) | cell viability (HCI11) | cell viability (HCI13) | cell viability (HCI16) | cell viability (UCD52 [6]) | cell viability (WHIM2 [7]) | cell viability (WHIM30 [8]) |
| --- | --- | --- | --- | --- | --- | --- | --- | --- | --- | --- | --- | --- | --- |
| COC(=O)C1=C(C)NC(C)=C(C(=O)OCCN(C)Cc2ccccc2)C1c1cccc([N+](=O)[O-])c1.Cl (stereo unspecified) [Nicardipine HCl] | 108 | 94.4 | 93.5 | 100 | 66 ± 2.2 | 99.9 | 35.5 ± 4.3 | 65.4 | 55.4 ± 8.6 | 126 | 55.37 ± 0.27 | 48.8 ± 8.4 | 80 ± 5.5 |
| Oc1c(Cl)cc(Cl)c2cccnc12 [Chloroxine] | 93.2 | 96.7 | 96.5 | 71.6 | 36.5 ± 3.6 | 56.7 | 28.7 ± 2.7 | 69.7 | 65 ± 15 | 130 | 120 ± 88 | 79.7 ± 55 | 48.9 ± 4.8 |
| CCc1oc2ccccc2c1C(=O)c1cc(Br)c(O)c(Br)c1 [Benzbromarone] | 88.4 | 92.9 | 102 | 88.3 | 65.9 ± 49 | 103 | 33.8 ± 25 | 98 | 128 ± 29 | 97 | 76 ± 7.4 | 40.1 ± 12 | 95.1 ± 20 |
| COc1cc2nccc(Oc3ccc(NC(=O)NC4CC4)c(Cl)c3)c2cc1C(N)=O [Lenvatinib (E7080)] | 89.1 | 56.2 | 83 | 94.1 | 94.2 ± 28 | 70.5 | 79.8 ± 7.3 | 48.6 | 44.8 ± 3.3 | 61.4 | 57.8 ± 6.3 | 64 ± 21 | 48.1 ± 2 |
| CC(C)C1=CC(=C2NNC(=O)N2c2ccc3c(ccn3C)c2)C(=O)C=C1O [Ganetespib (STA-9090)] | 83.9 | 46.6 | 55.2 | 138 | 59.1 ± 28 | 53.9 | 25.3 ± 2 | 36.5 |  | 68.2 | 48.6 ± 9.8 | 95 ± 7.9 | 96.6 ± 1.9 |
| COc1cc2c(Oc3ccc(NC(=O)C4(C(=O)Nc5ccc(F)cc5)CC4)cc3F)ccnc2cc1OCCCN1CCOCC1 | 89.1 | 48.2 | 71.2 | 70.2 | 35.4 ± 4.4 | 55 | 65.7 ± 32 | 52.7 | 60.2 ± 6.2 | 48 | 28 ± 2.1 | 50.1 ± 11 | 64.8 ± 15 |
| COc1cc2ncnc(Nc3ccc(F)c(Cl)c3)c2cc1NC(=O)C=CCN1CCCCC1 | 70.8 | 40 | 43.9 | 54.6 | 34.5 ± 3.5 | 49.8 | 22.3 ± 1.4 | 57 | 24.6 ± 15 | 55.1 | 29.7 ± 2.9 | 43.9 ± 9.3 | 47.4 ± 1.6 |
| COC(=O)NC(C(=O)N1CCCC1c1ncc(-c2ccc(-c3ccc(-c4cnc(C5CCCN5C(=O)C(NC(=O)OC)C(C)C)[nH]4)cc3)cc2)[nH]1)C(C)C (stereo unspecified) | 85.1 | 82.6 | 93.7 | 82.8 | 79.8 ± 2.9 | 99.6 | 42.7 ± 35 | 72.6 | 131 ± 110 | 87.2 | 62.3 ± 1.2 | 58.8 ± 6.8 | 102 ± 11 |
| CCN(CC)CCNC(=O)c1c(C)[nH]c(C=C2C(=O)Nc3ccc(F)cc32)c1C.O=C(O)CC(O)C(=O)O [Sunitinib malate] | 73.4 | 64.6 | 96 | 69.2 | 37.7 ± 18 | 73.6 | 11.3 ± 0.53 | 111 | 58.1 ± 1.6 | 128 | 15.3 ± 1.1 | 31.7 ± 12 | 41.7 ± 11 |
| Clc1ccc(C(Cn2ccnc2)OCc2ccc(Sc3ccccc3)cc2)c(Cl)c1.O=[N+]([O-])O (stereo unspecified) [Fenticonazole Nitrate] | 89.6 | 92.5 | 107 | 91.5 | 40.8 ± 0.92 | 96.9 | 19.2 ± 2.4 | 74.8 | 44.74 ± 0.32 | 105 | 59.12 ± 0.32 | 40.7 ± 11 | 91.8 ± 8.3 |
| CCC(NC(=O)C(C)NC)C(=O)N1CC(O)CC1Cc1c(-c2[nH]c3cc(F)ccc3c2CC2CC(O)CN2C(=O)C(CC)NC(=O)C(C)NC)[nH]c2cc(F)ccc12 (stereo unspecified) | 82.8 | 68.5 | 36.3 | 56.6 | 133 ± 5.6 | 99.5 | 146 ± 36 | 128 |  | 115 | 93.8 ± 8.2 | 114.1 ± 0.19 | 149 ± 20 |
| CC1=CC(=O)c2ccccc2C1=O [Menadione] | 98.6 | 94.2 | 105 | 98.2 | 61.6 ± 55 | 51.9 | 31.3 ± 7.9 | 30.5 | 57.3 ± 4.9 | 57.6 | 30.5 ± 2.1 | 44.1 ± 10 | 138 ± 14 |
| CNCCCC12CCC(c3ccccc31)c1ccccc12.Cl [Maprotiline HCl] | 90.9 | 81.1 | 93.2 | 83.3 | 89.8 ± 4.9 | 75.5 | 56.8 ± 21 | 78.4 | 107.1 ± 0.46 | 80.2 | 35.4 ± 2.8 | 66.6 ± 10 | 44.8 ± 30 |
| C#Cc1cccc(Nc2ncnc3cc(OCCOC)c(OCCOC)cc23)c1 [Erlotinib] | 62.6 | 59.8 | 53.7 | 65 | 79.4 ± 26 | 73.6 | 63.7 ± 8.2 | 74.2 | 72.7 ± 3.5 | 81.1 | 67.82 ± 0.58 | 47.9 ± 9 | 107 ± 4.9 |
| Br.Cc1ccc(Sc2ccccc2N2CCNCC2)c(C)c1 | 113 | 71.2 | 102 | 80.6 | 28 ± 3 | 44.4 | 17.5 ± 4 | 76.7 | 39.1 ± 6.4 | 35.3 | 23.6 ± 4.2 | 33.9 ± 14 | 26.9 ± 4.6 |
| CNC(=O)c1cc(Oc2ccc(NC(=O)Nc3ccc(Cl)c(C(F)(F)F)c3)c(F)c2)ccn1.Cl [Regorafenib hydrochloride] | 104 | 71.5 | 104 | 98.7 | 56.2 ± 0.73 | 114 | 82.2 ± 10 | 65.5 | 36.7 ± 1.2 | 62.7 | 93.8 ± 11 | 97.7 ± 4.6 | 60.6 ± 32 |
| CCCSc1nc(NC2CC2c2ccc(F)c(F)c2)c2nnn(C3CC(OCCO)C(O)C3O)c2n1 (stereo unspecified) [Ticagrelor] | 97.8 | 91 | 89.7 | 75.5 | 41.1 ± 38 | 122 | 47.6 ± 30 | 80.5 | 46.1 ± 3.6 | 80 | 64.95 ± 0.47 | 41.2 ± 12 | 97.7 ± 5.2 |
| CCOC(=O)c1c(CSc2ccccc2)n(C)c2cc(Br)c(O)c(CN(C)C)c12.Cl [Arbidol HCl] | 86.5 | 78.9 | 82.9 | 92.6 | 82.6 ± 33 | 87.3 | 58.6 ± 4.3 | 114 | 64.4 ± 11 | 92.3 | 35.7 ± 1.1 | 39.3 ± 9.1 | 85.2 ± 6.7 |
| Cc1cn(-c2cc(NC(=O)c3ccc(C)c(Nc4nccc(-c5cccnc5)n4)c3)cc(C(F)(F)F)c2)cn1 [Nilotinib(AMN-107)] | 78.2 | 77.5 | 88 | 75.3 | 105 ± 61 | 79.8 | 90.1 ± 21 | 76.6 | 91.3 ± 13 | 92.1 | 47.83 ± 0.22 | 69.1 ± 7.7 | 75 ± 2.3 |
| Nc1c(CC(=O)[O-])cccc1C(=O)c1ccccc1.O.[Na+] [Amfenac Sodium Monohydrate] | 97.6 | 93 | 115 | 99.5 | 56.6 ± 53 | 102 | 92.4 ± 14 | 92.6 | 114 ± 16 | 104 | 62.1 ± 8.9 | 82.7 ± 3.5 | 90.11 ± 0.73 |
| O=C(O)c1cc(O)c(O)c(O)c1 [Gallic acid] | 96.4 | 97.1 | 82.1 | 102 | 77.5 ± 0.96 | 107 | 90.8 ± 9.4 | 54.3 | 105 ± 7.6 | 126 | 91.2 ± 8.8 | 58 ± 13 | 84.5 ± 8.9 |
| O=C(c1ccc(F)c(F)c1Nc1ccc(I)cc1F)N1CC(O)(C2CCCCN2)C1 (stereo unspecified) [Cobimetinib] | 74.9 | 52.9 | 58.8 | 59.8 | 76.8 ± 21 | 80.6 | 64.7 ± 24 | 82.8 | 74.8 ± 0.28 | 63.2 | 42.65 ± 0.23 | 48.9 ± 3.3 | 78.2 ± 2.8 |
| CC(=O)c1cc2c(o1)C(=O)c1ccccc1C2=O [Napabucasin] | 30.1 | 29.6 | 50.3 | 33.9 | 54.9 ± 23 | 54.2 | 29.1 ± 9.1 | 21.8 | 46.9 ± 9.2 | 58.7 | 40.3 ± 7.5 | 72.4 ± 12 | 45.1 ± 7.3 |
| [O-]n1ccccc1=S.[O-]n1ccccc1=S.[Zn+2] [Zinc Pyrithione] | 52 | 67.2 | 70.2 | 65.3 | 16 ± 11 | 45.1 | 29.6 ± 26 | 24.8 | 144 ± 130 | 43.1 | 25.6 ± 1.7 | 33 ± 8.9 | 45.5 ± 4.8 |
| N.N.O=C([O-])C1(C(=O)[O-])CCC1.[Pt+2] [Carboplatin] | 87.9 | 80.1 | 99.9 | 77 | 82.1 ± 6.4 | 82.7 | 91.7 ± 4 | 86.4 | 86.87 ± 0.21 | 51 | 39.6 ± 6.8 | 84.8 ± 13 | 89 ± 5.5 |
| C#Cc1cccc(Nc2ncnc3cc(OCCOC)c(OCCOC)cc23)c1.Cl [Erlotinib Hydrochloride] | 63.1 | 68.3 | 50.1 | 80.5 | 75.1 ± 35 | 50 | 59 ± 12 | 104 | 69.8 ± 5.8 | 100 | 52.4 ± 1.8 | 48 ± 8.3 | 84.5 ± 5.2 |
| Nc1ccc2cc3ccc([NH3+])cc3nc2c1.Nc1ccc2cc3ccc([NH3+])cc3nc2c1.O=S(=O)([O-])[O-] [Proflavine Hemisulfate] | 91.4 | 139 | 51.3 | 58.8 | 82.6 ± 55 | 144 | 23.3 ± 3.6 | 41.6 |  | 165 | 54.6 ± 16 | 50.3 ± 13 | 85.2 ± 2.2 |
| O=C(C=Cn1cnc(-c2cc(C(F)(F)F)cc(C(F)(F)F)c2)n1)NNc1cnccn1 | 67.4 | 59.5 | 66.1 | 41.8 | 41.9 ± 24 | 41 | 31.5 ± 14 | 92.7 | 35.4 ± 2.5 | 73.2 | 80.1 ± 1.8 | 70.94 ± 0.096 | 46.7 ± 0.48 |
